GC-B act – GC-B (human) receptor activation | P20594 | HEK293-GC-B cells, CNP EC30, cGMP TR-FRET; 0% at EC30 CNP, 100% saturating CNP | activation, % at 10 µM | 370,000 compounds, 0.11% hits;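 active means activation at 10 µM reaching about 35% in either raw or pattern-adjusted values, limit read from the data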
ADAM10 inh – inhibitors of human ADAM10; recombinant ADAM10, EDANS/DABCYL FRET peptide cleavage, 3 h; AID 720582; 370,000 compounds, 0.62% hits; O14672; inhibition, % at 7 µM;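 active means inhibition above a per-campaign cutoff equal to the mean of compounds falling between control-based bounds plus 3 SD, cut at about 20% in these data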
KLK7 zymogen act – activators of human kallikrein-7 zymogen. P49862. AID 652039. purified proKLK7, EDANS-DABCYL substrate fluorescence; 100% is mature enzyme control, 0% vehicle. activation, % at 7 µM. 370,000 compounds, 0.9% hits;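 active means activation above the mean of all tested compounds plus 3 SD, computed per campaign excluding outliers beyond control limits, cut at about 13% in these data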
Target sequence (P49862 whole entry, looked up): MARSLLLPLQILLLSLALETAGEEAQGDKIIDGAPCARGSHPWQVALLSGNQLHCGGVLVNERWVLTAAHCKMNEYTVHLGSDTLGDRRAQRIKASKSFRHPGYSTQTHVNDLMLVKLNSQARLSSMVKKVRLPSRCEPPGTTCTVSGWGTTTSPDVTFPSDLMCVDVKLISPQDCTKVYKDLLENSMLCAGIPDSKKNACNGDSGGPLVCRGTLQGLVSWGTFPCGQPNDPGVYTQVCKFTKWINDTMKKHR
NPR1 activator – GC-A (human) enzyme activation; P16066; HEK293 GC-A cells, cGMP TR-FRET, EC30 ANP; 0% at EC30 ANP, 100% saturating ANP; activation, % at 10 µM; 370,000 compounds, 0.14% hits; in the data active means activation above about 40%
ADAM17 inh – inhibitors of human ADAM17; recombinant ADAM17, EDANS/DABCYL FRET peptide cleavage; inhibition, % at 6.95 µM; 370,000 compounds, 0.83% hits; AID 720648;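 active means inhibition above the mean of compounds lying between control limits plus 3 SD, set per campaign, cut at about 8.5% in these data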
proKLK7 act conf – proKLK7 activation, confirmation; shares compounds with KLK7 zymogen act; purified proKLK7, EDANS-DABCYL substrate fluorescence; scaled: vehicle 0, mature enzyme 100; activation, % at 7 µM; 3,200 compounds, 68% hits; AID 686949;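 active means activation, as change over the incubation, above the mean of all tested compounds plus 3 SD, cut at about 13% in these data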
EDANS interfere – counter-screen for kallikrein-7 activators: EDANS-DABCYL optical interference; activation, % at 7 µM; AID 686952; shares compounds with KLK7 zymogen act; 3,200 compounds, 80% hits; EDANS-DABCYL substrate fluorescence interference, no enzyme, 4 h; solvent 0%, active enzyme control 100%;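 active means activation above the all-compound mean plus 3 SD, ignoring values outside control-based bounds, cut at about 4.8% in these data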;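 further: value is the 4 h activation minus the activation read at time zero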
K7 EDANS ctr – EDANS fluorescence interference in dose response, no enzyme; shares compounds with KLK7 zymogen act; EDANS-DABCYL peptide fluorescence interference; EC50, µM; 250 compounds, 20% hits;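 active means compounds that raise the fluorescence signal in this interference counterscreen, with EC50 at or below 10 µM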;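 further: intact quenched peptide substrate alone read at 355 nm excitation and 520 nm emission; signal is fluorescence gain from T0 to T4 after four hours at room temperature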
Of the large screens only hits and unclear results are named; the others gave an inactive call (follow-up assays come after a bar, where shown). Only some compounds are listed: those with a hit (about 2.2% of all), similar ones and a draw of the others.

Cc1cccn2c(=O)c3cc(C(=O)N(C)C)n(C)c3nc12	KLK7 zymogen act 26 | proKLK7 act conf 27 | EDANS interfere 29
COC(=O)c1cc(NC(=O)c2cccc(F)c2)cc(C(=O)OC)c1	none
CCN1CCCC1Cn1cnc2c([nH]c3ccc(C)cc32)c1=O (configuration not stated)	KLK7 zymogen act 16 | proKLK7 act conf inactive | EDANS interfere 5.0
COC(=O)[C@]12C[C@H](CC(=O)NCc3ccc(C)o3)C(=O)N(CCc3ccc(OC)c(OC)c3)C1=C[C@H](C1CCCC1)O[C@@H]2C	none
CCCC1CCC2(CCCN2CCOC(=O)Nc2ccc(Br)cc2)CC1 (configuration not stated)	none (no result: KLK7 zymogen act)
CCC(C)Nc1cc(C)c(C#N)c2nc3ccccc3n12 (configuration not stated)	KLK7 zymogen act 26 | proKLK7 act conf inactive | EDANS interfere inactive
COC(=O)C1CN(Cc2ccccc2)CCS(=O)(=O)N1Cc1ccc(Cl)cc1 (configuration not stated)	none
C[C@]12c3[nH]c4cc(-c5ccco5)ccc4c3CCN1C(=O)[C@@H](CC(=O)NCc1ccco1)C[C@@H]2C(=O)N1CCCCC1	KLK7 zymogen act 84 | proKLK7 act conf 45 | EDANS interfere 82
C=CCN(CC#CC1=CCCCC1)Cc1ccccc1	none
O=Cc1ccc(-c2cccs2)s1	KLK7 zymogen act 47.0 | proKLK7 act conf 58.1 | EDANS interfere 67.3
Cc1ccc(/C=C2\Oc3c(ccc(O)c3CN3CCN(C)CC3)C2=O)cc1	KLK7 zymogen act 57.5 | proKLK7 act conf 31.1 | EDANS interfere 25.2
CC1(Cc2ccccc2OC(F)(F)F)C(=O)Nc2ccc(OC(F)(F)F)cc21 (configuration not stated)	none
C=CCNC(=S)NNC(=O)c1cccc(Br)c1	none
CN(C)/C=N/c1nc2nccc(-c3cccs3)n2n1	KLK7 zymogen act 84.8 | proKLK7 act conf 67.1 | EDANS interfere 78.8
COC(=O)c1cc(=O)c2cccc(OC)c2[nH]1	KLK7 zymogen act 195.7 | proKLK7 act conf 77.2 | EDANS interfere 76.8
O=c1oc2cc(O)ccc2cc1S(=O)(=O)c1ccccc1	KLK7 zymogen act 37.8 | proKLK7 act conf 72.8 | EDANS interfere 66.6
CC[C@]12c3[nH]c4cc(-c5ccco5)ccc4c3CCN1C(=O)[C@@H](CC(=O)NC(C)(C)C)C[C@@H]2C(=O)N1CCN(C(=O)C2CC2)CC1	KLK7 zymogen act 144 | proKLK7 act conf 203 | EDANS interfere 163
COc1ccc(CN2CCOCC2)cc1	none
CC1(C)Nc2ccccc2C(=O)N1NS(=O)(=O)c1ccccc1	KLK7 zymogen act 75.3 | proKLK7 act conf 46.2 | EDANS interfere 41.9
Cc1c(CC(=O)NCC(=O)N[C@H](Cc2ccccc2)C(=O)O)c(=O)oc2cc(O)ccc12	KLK7 zymogen act 72.2 | proKLK7 act conf 63.7 | EDANS interfere 72.9
CCOC(=O)N1CCC(N2CCCC(C(=O)c3ccc4cc(OC)ccc4c3)C2)CC1 (configuration not stated)	KLK7 zymogen act 69 | proKLK7 act conf inactive | EDANS interfere inactive
COC(=O)[C@]12C[C@H](CC(=O)NCCCCc3ccccc3)C(=O)N(CCc3ccc(OC)c(OC)c3)C1=C[C@H](COCc1ccccc1)O[C@@H]2C	none
COc1ccc(S(=O)(=O)NCCc2cn3nc(C)c(C)nc3n2)cc1C	KLK7 zymogen act 32.7 | proKLK7 act conf 37.0 | EDANS interfere 45.1
Cc1cccn2c(=O)c3cc(C(=O)NCCCN4CCCC4=O)n(C)c3nc12	KLK7 zymogen act 14 | proKLK7 act conf inactive | EDANS interfere 15
COC(=O)C1CN(C2CCCC2)CCS(=O)(=O)N1Cc1cn(Cc2ccc(F)cc2)nn1 (configuration not stated)	none
CC(COc1cccc(C#N)c1)CN1CCC(C(O)(c2ccccc2)c2ccccc2)CC1 (configuration not stated)	none
CCOC(=O)N1CCN(C2=Nc3cccc4cccc2c34)CC1	KLK7 zymogen act 54.9 | proKLK7 act conf 18.3 | EDANS interfere 28.2
N#Cc1cc2c(=O)n3ccccc3nc2n(CCCN2CCOCC2)c1=O	KLK7 zymogen act 48 | proKLK7 act conf 44 | EDANS interfere 40
COc1cc(NC(=O)C2CCCN(S(=O)(=O)c3cccc4cccnc34)C2)cc(OC)c1 (configuration not stated)	none
CC[C@]12c3[nH]c4cc(-c5ccco5)ccc4c3CCN1C(=O)[C@@H](CC(=O)NCCc1ccccn1)C[C@@H]2C(=O)N1CCN(C(=O)C2CC2)CC1	KLK7 zymogen act 137 | proKLK7 act conf 104 | EDANS interfere 124
O=C(Nc1ccncc1)c1cccc(S(=O)(=O)N2CCOCC2)c1	none
CCOC(=O)c1cnc2c(C(=O)OC)cccc2c1NCc1ccco1	KLK7 zymogen act 14.3 | proKLK7 act conf 14.6 | EDANS interfere 7.3 | K7 EDANS ctr inactive
O=c1nc2ccc(Cl)cn2c2ccc(S(=O)(=O)N3CCOCC3)cc12	KLK7 zymogen act 19.8 | proKLK7 act conf 70.2 | EDANS interfere 78.5
COc1ccc(-c2cc(C(F)F)n3ncc(C(=O)n4ccnc4C)c3n2)cc1	KLK7 zymogen act 13 | proKLK7 act conf 169 | EDANS interfere 167
COc1ccc(C(=O)Nc2cccc(NC(=O)c3cccs3)c2)cc1OC	KLK7 zymogen act 35 | proKLK7 act conf 22 | EDANS interfere 29
COCCN(C(=O)COC(=O)c1ccccc1NCc1ccco1)c1c(N)n(Cc2ccccc2)c(=O)[nH]c1=O	none
CCC[C@H]1[C@@H](OC(=O)NCc2ccc(C(F)(F)F)cc2)CC[C@@]23CCCN2C(=O)CCC[C@@H]13	none (no result: KLK7 zymogen act)
Cc1cc(C)c2nc3nc(C)c(C)cc3c(N)c2c1	KLK7 zymogen act 50 | proKLK7 act conf 34 | EDANS interfere 41
CCOC(=O)c1cc2c(=O)n3ccccc3nc2n(CCOC)c1=NC(=O)c1ccncc1	KLK7 zymogen act 23.9 | proKLK7 act conf inactive | EDANS interfere 12.8
CCNC(=O)Nc1ccc2c(c1)C(=O)N(C)[C@H]1CC[C@H](CC(=O)N[C@H](C)c3ccccc3)O[C@@H]1CO2	none
COC(=O)[C@]12C[C@H](CC(=O)N3CCN(C(=O)c4ccco4)CC3)C(=O)N(CCc3ccc(OC)c(OC)c3)C1=C[C@H](C(C)(C)C)O[C@@H]2C	none
Cc1cc(Nc2cccc(F)c2)nc(-c2ccccc2O)n1	KLK7 zymogen act 197 | proKLK7 act conf 13 | EDANS interfere inactive | K7 EDANS ctr inactive
Cc1ccc2c(c1)C(CS(=O)(=O)NCC(C)C)NC2 (configuration not stated)	none
Nc1cc(C(=O)O)c(Oc2ccc(Cl)cc2Cl)cc1C(=O)O	KLK7 zymogen act 26 | proKLK7 act conf 57 | EDANS interfere 51

Compound activity from PubChem BioAssay.
